These results are taken from the supplement of paper PMC4188521.

Compound in the test: CCc1cnn2c(NCc3ccc[n+]([O-])c3)cc(N3CCCC[C@H]3CCO)nc12 [dinaciclib]
In words: cell viability remaining relative to DMSO control; higher = less cytotoxic (more viable cells). The following applies: 100 nM; 24 h. The protocol:
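Solid tumor cell lines were treated with dinaciclib (100 nM) for 24 hr. Viability was measured by CellTiter-Glo ATP luminescence and expressed as % of DMSO-treated control wells (mean of 2-6 plates, triplicate wells per plate).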
Regarding LS513, the cell viability remaining was found to be 55.8%.
Take BT549: the cell viability remaining stood at 51.3%.
As for SJRH30, the cell viability remaining amounted to 12%.
For the target SW1088, the cell viability remaining came to 58%.
Regarding D283MED, the cell viability remaining came out at 43%.
With MSTO211H, the cell viability remaining worked out at 68.4%.
As for AGS, the cell viability remaining turned out to be 46.7%.
As for H460, the cell viability remaining was determined as 52.2%.
For the target MESSA, the cell viability remaining was found to be 33.4%.
Consider DAOY, for which the cell viability remaining was 23.4%.
Take MDAMB231: the cell viability remaining stood at 57.6%.
Take HEC50B: the cell viability remaining was 83.4%.
For the target EFO21, the cell viability remaining came to 93.6%.
Turning to DU4475, the cell viability remaining came to 72.3%.
For the target ASPC1, the cell viability remaining worked out at 93.6%.
On to CHP212, for which the cell viability remaining was 19.7%.
The value for HEC108 was 63%; that for HPAFII was 58.1%; that for SW1463 was 87.4%.
Turning to SW1116, the cell viability remaining turned out to be 86.8%.
In the case of H69, the cell viability remaining came out at 87.1%.
Then MALME3M, with 54.4%; and CHL1, with 3.1%.
In the case of BT20, the cell viability remaining came to 45.2%.
Then LS180, with 85.7%; and LS1034, with 75%; and H2030, with 91.9%.
SHP77: the cell viability remaining amounted to 50.2%.
Take OVSAHO: the cell viability remaining worked out at 61.8%.
On to SCC25, for which the cell viability remaining amounted to 20.5%.
Take SKMEL3: the cell viability remaining was found to be 42.9%.
Consider SKLMS1, for which the cell viability remaining is 82.9%.
Then HCC1187, with 21.6%; and HEC6, with 57.7%; and A2780, with 44.5%.
Turning to H747, the cell viability remaining was determined as 73%.
In the case of ACHN, the cell viability remaining was determined as 72.1%.
In the case of MCAS, the cell viability remaining was determined as 82.8%.
Then SKMEL1, with 68.9%; and HEC265, with 46.7%.
